# According to publication PMC12864922, “TDP-43 directly inhibits mRNA accumulation in neurites through modulation of mRNA stability”:
# The full ranking holds about 9,900 sequences; the median of “r (bound/input frequency ratio)” is about 0.7, and the highest 2% start at about 6.5. The sample as a whole holds a higher share of the highest values than the screen did.
# B1: ENSMUSG00000043670.145|Diras1 (ssRNA)
# RNA: GGGAGUUCUACAGUCCGACGAUCGCUUCGAUAUCCGCAUGCUAUCAGGGGAGGCACACUGGAACCCUGAACUUGGAGUGUGGAGUGGCUGCCUGGACACUGCCCACCUGGACACCAGCCUUCUGCUGAGAUAGAGACCUUGGCACAGUGGCACCUCGACAGCCACCCCGACUGGGGGUUUGGGGUGCUGAGGGUGGGGUGCCCAGCUGAGAGUCUAUCAGCAAAGUCCCUGUGUGCGGUGAUAGGACUAGUGGCUGCUGCCCUAGGGCUCUGACAGAAUCUGAGCCUCUUUGCUGGUCAUGUGCUCUUGCGGUCGCACUAGUGUGGAAUUCUCGGGUGUCAAGG
# B2: ENSMUSG00000022095.153|Fam160b2|110:114 (ssRNA)
# RNA: GGGAGUUCUACAGUCCGACGAUCGCUUCGAUAUCCGCAUGCUAGACUAUAGGAACUCAAGGUACAGAUGGGACAGGGCACCCCAACUCCAAACCCCAGAAGCCUAGUGAGGCUAGGCCGAGACACAAGCAGAUAGCUCUGGCAUUGUUCUUCCAUACUCCUCCAUGGCUGGGGCUGCUACCUCACCCGGCCUGAAUCUGUCUCAACCUGCAAGAGCACUCGGGCGGCGCCAGGCAUUACCUCACAACAGGCCUGCAGUUGUUGGCUUCCCUCCUGGGCAAGGAGGAGCAGGCCAGAGCCCCUUCUCUUGCGGUCGCACUAGUGUGGAAUUCUCGGGUGUCAAGG
# B3: ENSMUSG00000042529.77|Kcnj12|96:100 (ssRNA)
# RNA: GGGAGUUCUACAGUCCGACGAUCGCUUCGAUAUCCGCAUGCUAACAAACAAAAACAAACAAACAAACAAUCAAAAAAAAAACCCACCCCACAAAACACAAGAAAACAUUAACAGGUGGUUCAAUUUUUAAAAUUCCUGCACACGGGACAGUUGGAAUUCUACUCAGCGCUGCCAGGCAAGCAGCUGGACGGAGAACCCUGAGGGUUCUCAGAGGUCUGUUUUCUCCCUCACGUGGGCCAGGGCCUUAAGCGAGUUGUCAUGCUUAAGGAUGAAUCAGGCUGCUUGUGACCAUGUUAACGAUUCCUCUUGCGGUCGCACUAGUGUGGAAUUCUCGGGUGUCAAGG
# B4: ENSMUSG00000090935.460|Synj2bp (ssRNA)
# RNA: GGGAGUUCUACAGUCCGACGAUCGCUUCGAUAUCCGCAUGCUACACAACCAGUAAGAAAAAUAUUGCCAUCCAAAACAGAGCACAGUGCAGCAACAUAGAAGAUAAGCAGAUAACCAGCAAGUAUUGUAAGGAGUUCAGAAAAGGAAAGCCAUCGUGUAGUGGCAUCAGGGGAGAAUGGAAAGGAAAGUCUAGAACAGUCCAGUGAUACUUUACCUCUGGGAAAACUCUUGAUACAGGGAGACAUUUGCUUUAAACAAUCUUCACAUAACUAAGCCAUUCAGUACUUUUUGAAACUGACUUAGCUCUUGCGGUCGCACUAGUGUGGAAUUCUCGGGUGUCAAGG
# B5: ENSMUSG00000061578.947|Ksr2 (ssRNA)
# RNA: GGGAGUUCUACAGUCCGACGAUCGCUUCGAUAUCCGCAUGCUAAAGACUGCAUGUUAACGCUCCUGCCACUGUUGCCCCUUCCUUUACCCUUGGCAGACAUUGCUAAUCAAUCUCAGCACAGUUUCCAACCACAGUCAUAGAACAUUUGCCACAAAGGCCCUGGAUGUGACUAUAUGUGCUGAGAAGGGAAGGUAGUUUUCCCCCAGAAAGUCCCUUCUAAUAAACAUUGAUGACUUUAGAAUCCAUGACUCAGAAUUUUCCAGAGACCCAAUCCCUCGGGGUCCACUUAGUGAUGGGACCAUCUCUUGCGGUCGCACUAGUGUGGAAUUCUCGGGUGUCAAGG
# B6: ENSMUSG00000090935.28|Synj2bp|72:76;256:260 (ssRNA)
# RNA: GGGAGUUCUACAGUCCGACGAUCGCUUCGAUAUCCGCAUGCUAGUAAAUGGCCAAGAUCUGAAGAACCUGCUGCACCAAGAUGCUGUAGACCUCUUCCGUAAUGCGGGAUGUGCACACACCCUGAGAGUACAGCACAGGUUACCAGUGCAGAAUGGACCUAUAGUACAUCGAGGUGAAGGAGAGCCAAGUGGAGUUCCUGUAGCUAUGGUGCUGCUACCAGUGUUUGCCCUCACCAUGGUAGCAGUUUGGGCCUUCGUGAGAUACCGAAAGCAGCUUUGAAAUGCUUGCUGUCUUCCACACACCUCUUGCGGUCGCACUAGUGUGGAAUUCUCGGGUGUCAAGG
# B7: ENSMUSG00000042529.254|Kcnj12 (ssRNA)
# RNA: GGGAGUUCUACAGUCCGACGAUCGCUUCGAUAUCCGCAUGCUAUUCCCCUAGGACCCGCUGCAGAGGCAUGGGCUCCUCUGUGGUCCUGGCCAGACCUCUGCCCCCAAAUCUCACUGACUGUUCUAGCCUUGGCCUUGGGGCCUAAGGGUGCAUUCAGCCUGGGUGUGCUUACCUGCCACUCACCUCUCUAUCUAGUUGUCGAGUCUAGGGAAGGGCAGAGGGUGGGUCCUGGCCACUGGGUGCCACUGUGGGAGCCGGGGCACCUGUCAUUCUUUCUGAGUAGGUGGGCCUGUAUCCAGAGCCUCUUGCGGUCGCACUAGUGUGGAAUUCUCGGGUGUCAAGG
# B8: ENSMUSG00000061578.312|Ksr2 (ssRNA)
# RNA: GGGAGUUCUACAGUCCGACGAUCGCUUCGAUAUCCGCAUGCUACCAGGGAGGGCUGAAGCUCUGGGACCCUGAAGUGUCCCCCGGGAACUGGGACUCACUCAUCUUCUCCUGUUUGUAGCUCAAUGACCCAGUGGGUCACAGUUCUAGGCGCUCCAAGGAAGCCAGGGGAGGGGGACUCCUCAGGAAGGAGUGACCAGUCACCUGCCUCCCAGGGUUCUGCCUUGCCCUUAAGCUAGGGUCCUUCAAGCAUCCACAGACUUAGAGUGUGGUGGUAACAUGCUUGUAAUCCUGGCACUCUGGAGCUCUUGCGGUCGCACUAGUGUGGAAUUCUCGGGUGUCAAGG
# B9: ENSMUSG00000029636.114|Wasf3 (ssRNA)
# RNA: GGGAGUUCUACAGUCCGACGAUCGCUUCGAUAUCCGCAUGCUAGCGGCCAUUUUUAUGAGGGGAGCCCUGUGGGUACUCAUGUGGAAAGUGCCCACUGACUUUGGCAGAUGGAGUUCACUUUCAUGGCUAGCCCUGAUAGCGUUGGGCACCAGUUAGCCAGGCCAUGUUCAAGCUGCCUAGAGUCUGCAGAGCUUGCAUGGCAGAGCGGCCGCAUCUGGUUCCCUCCUACUCCACCCAGUGGAAAAGAGACCUCCACGUUUUAUUUUCUGGGAUCCCUGCUCCUCUGUUCACCAGGGAGUGAGCUCUUGCGGUCGCACUAGUGUGGAAUUCUCGGGUGUCAAGG
# Target: TDP-43 (Homo sapiens, UniProt Q13148 1-414)
# Sequence (Q13148 whole entry): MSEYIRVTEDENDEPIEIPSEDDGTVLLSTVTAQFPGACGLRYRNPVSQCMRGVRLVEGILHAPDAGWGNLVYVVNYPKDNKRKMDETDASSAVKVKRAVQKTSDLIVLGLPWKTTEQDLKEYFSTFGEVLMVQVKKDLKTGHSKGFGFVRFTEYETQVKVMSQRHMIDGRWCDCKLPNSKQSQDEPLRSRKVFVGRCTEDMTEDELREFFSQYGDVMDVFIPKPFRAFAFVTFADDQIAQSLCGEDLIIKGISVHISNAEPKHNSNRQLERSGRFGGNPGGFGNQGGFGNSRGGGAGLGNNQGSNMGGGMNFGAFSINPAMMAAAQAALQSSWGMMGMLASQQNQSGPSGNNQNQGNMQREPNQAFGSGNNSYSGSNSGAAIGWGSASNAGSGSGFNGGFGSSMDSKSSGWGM
# Experiment: RNA Bind-n-Seq with designed 260-mer pool; 25 mM Tris-HCl, 150 mM KCl, 3 mM MgCl2, BSA (printed 500 mg/mL), 20 units/mL SUPERase IN; pH not stated; 500 nM RNA pool, 1 h, 4 C; TDP-43 5, 50, 500 nM; high values mean tight binding
# Details: protein: recombinant; tags: SBP (GST cleaved off with PreScission; pGEX-GST-SBP)
# Summary of the method: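 In 25 mM Tris-HCl, 150 mM KCl, 3 mM MgCl2, BSA and SUPERase IN, 500 nM of an in vitro-transcribed 260-nt 3′ UTR oligo pool was incubated for 1 h at 4 °C with SBP-tagged TDP-43 (5, 50 or 500 nM) captured on streptavidin beads. RNA remaining after washes was biotin-eluted, reverse transcribed, PCR-amplified and sequenced. Binding, R, is the bound-sample abundance of each oligo, normalized to mapped reads, divided by its abundance in input. Each duplicate used a separate, independent protein batch.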
row,Binder,binding signal
1,B1,0.713 R (bound/input frequency ratio)
2,B2,1.53 R (bound/input frequency ratio)
3,B3,1.63 R (bound/input frequency ratio)
4,B4,0.396 R (bound/input frequency ratio)
5,B5,0.693 R (bound/input frequency ratio)
6,B6,1.49 R (bound/input frequency ratio)
7,B7,0.966 R (bound/input frequency ratio)
8,B8,0.535 R (bound/input frequency ratio)
9,B9,0.753 R (bound/input frequency ratio)
